A short description of assay [1]: qHTS assay to identify small molecule agonists of the estrogen receptor alpha (ER-alpha) signaling pathway in the presence of an antagonist - cell viability counter screen (AID 1259386).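 Further: cells exposed to compounds for 22 h at 37 °C before the viability read; nearly all actives have a fitted effect of over 30% in size.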 Further: potency means the concentration at half of the fitted maximal effect. An outline of the steps: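 In this counter screen, compound effects on VM7Luc4E2 viability were tested in the presence of the antagonist ICI-182,780 at 10.0nM final. Compounds were dosed at 15 concentrations, exposure lasted 22hr, and the CellTiter-Fluor signal was read.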

For assay [2], the target named is Progesterone receptor (Homo sapiens) (UniProt P06401). Briefly: qHTS assay to identify small molecule agonists of the progesterone receptor (PR) signaling pathway (AID 1346784; calls by dose curve; further: nearly all actives have a fitted effect of over 30% in size; further: potency means the concentration at half of the fitted maximal effect). In a few lines:
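Agonist qHTS: compounds pinned onto 3,000 PR-UAS-bla HEK 293T cells per well in charcoal-stripped serum medium, 16hr at 37C, then beta-lactamase activity measured by LiveBLAzer FRET fluorescence after 2 hours at room temperature.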

Assay [3] shares this target. Briefly: qHTS assay to identify small molecule antagonists of the progesterone receptor (PR) signaling pathway (AID 1346795; active means well fitted inhibition curve with a large enough effect in the signal ratio in the repeat runs, not every such curve was filed as active; the % refers to the signal ratio). In a few lines: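 Antagonist mode with agonist R5020 at 1 nM final and 16 hr incubation at 37C. Reporter was beta-lactamase driven by UAS in HEK293T (PR-UAS-bla), 2% charcoal-stripped serum; signal from LiveBLAzer FRET substrate, 2 hr at room temperature.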
In general terms: Quantitative high-throughput screening tests each substance at several concentrations.

Assay [4] can be described thus: qHTS assay to identify small molecule antagonists of the progesterone receptor (PR) signaling pathway - cell viability counter screen (AID 1346798). Further: series mostly up to about 92 µM; nearly all actives have a fitted effect of over 50% in size. An outline of the steps:
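Cytotoxicity read as CellTiter-Glo luminescence (30 min, room temperature) in the same wells as the beta-lactamase readout. HEK293T PR-UAS-bla cells in charcoal-stripped 2% FBS received compound and R5020, then 16 h at 37C, 5% CO2.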

A short description of assay [5]: qHTS assay to identify small molecule agonists of the progesterone receptor (PR) signaling pathway - cell viability counter screen (AID 1346799; calls by dose curve; further: nearly all actives have a fitted effect of over 45% in size). An outline of the steps:
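Cytotoxicity measured by CellTiter-Glo luminescence (30 min, RT) in the same wells as the PR beta-lactamase agonist read. Those HEK293T cells had 16 h compound treatment at 37 C in 2% charcoal-stripped FBS medium.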

Assay [6] can be described thus: qHTS assay to identify small molecule antagonists of the TGF-beta/Smad signaling pathway - cell viability counter screen (AID 1346824). Further: nearly all actives have a fitted effect of over 50% in size. In a few lines: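 SBE-bla HEK 293T cells were plated overnight at 37 C, then given compounds in DMSO plus TGF-beta1 (added as 0.25 ng/mL solution) for 5 hr. After the bla read, CellTiter-Glo was added to the same wells and luminescence read after 30 min at room temperature.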

The nature of assay [7]: qHTS assay to identify small molecule agonists of the TGF-beta/Smad signaling pathway - cell viability counter screen (AID 1346829). Further: top concentration of the series differs between compounds; nearly all actives have a fitted effect of over 45% in size. In a few lines: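 Tox21 qHTS format: SBE-bla HEK 293T cells treated with DMSO-dissolved compounds for 5 hr; CellTiter-Glo luminescence after 30 min at room temperature.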
Assay [8] in a line: qHTS assay to identify small molecule agonists of the TGF-beta/Smad signaling pathway (AID 1346859; active means well fitted activation curve with a large enough effect in the signal ratio in the repeat runs, not every such curve was filed as active; the % refers to the signal ratio; further: series mostly up to about 77 µM). In a few lines:
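Fluorescence (ex 405 nm; em 460 and 530 nm) was read 2 h after LiveBLAzer FRET substrate at RT. The preceding compound treatment of overnight-plated SBE-bla HEK293T cells lasted 5 h at 37 C.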

The target of assay [9] is Thyrotropin-releasing hormone receptor (Homo sapiens) (UniProt P34981). Briefly: qHTS assay to identify small molecule antagonists of the thyrotropin-releasing hormone receptor (TRHR) signaling pathway (AID 1346877; active means well fitted inhibition curve with a large enough effect in the repeat runs, not every such curve was filed as active; further: series mostly up to about 51 µM). An outline of the steps:
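Kinetic fluorescence (3 min, 1 s resolution) following stimulation with TRH at 1 nM final; HEK293 cells bearing human TRHR; 5 min compound preincubation at RT; concentration-response over 15 points, triplicates.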

The target is the same in assay [10]. Briefly: qHTS assay to identify small molecule agonists of the thyrotropin-releasing hormone receptor (TRHR) signaling pathway (AID 1346891; calls by dose curve; further: series mostly up to about 58 µM). An outline of the steps:
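Agonist-mode intracellular calcium readout: kinetic fluorescence over 3 min at 1 s intervals after compound addition to TRHR-HEK293 cells (18 h seeded, 2 h dye-loaded at 37 C). Fifteen concentrations, triplicates.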

Assay [11] is described as follows: Human pregnane X receptor (PXR) small molecule agonists, qHTS cell viability counter screen (AID 1346977). Further: nearly all actives have a fitted effect of over 50% in size. Further: potency means the concentration at half of the fitted maximal effect. An outline of the steps: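 Same-well viability read: CellTiter-Fluor added after 23 hr compound exposure, fluorescence measured 1 hr later. Cells were PXR-Luc HepG2 seeded at 2,000/well in 5% charcoal-stripped FBS medium, rested 5 hr before dosing at 37 C.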

Assay [12] in a line: Caspase-3/7 induction in HepG2 cells by small molecules, qHTS assay (AID 1346978). Further: nearly all actives have a fitted effect of over 15% in size. An outline of the steps: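 Wild-type HepG2 cells (2,000/well) were settled 5 h at 37 C, 5% CO2, then exposed to compounds in DMSO for 17 h. Caspase-3/7 activity was read by luminescence 30 min after adding Caspase-Glo 3/7 reagent at room temperature.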
A short description of assay [13]: Caspase-3/7 induction in CHO-K1 cells by small molecules, qHTS cell viability counter screen (AID 1346979). Further: nearly all actives have a fitted effect of over 35% in size. Further: potency means the concentration at half of the fitted maximal effect. In a few lines:
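Cytotoxicity counter screen: CellTiter-Fluor added to compound-treated wild-type CHO-K1 cells at 16 h (37C, 5% CO2), fluorescence measured 1 h later; same wells as caspase-3/7 measurement.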

Assay [14] can be described thus: Caspase-3/7 induction in CHO-K1 cells by small molecules, qHTS assay (AID 1346980). Further: nearly all actives have a fitted effect of over 15% in size. An outline of the steps:
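Wild-type cells were seeded at 1,500 per well and settled 5 hr at 37 C, 5% CO2, then exposed to DMSO-dissolved compounds for 17 hr. Caspase-Glo 3/7 reagent was added, and luminescence was read after 30min at room temperature.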

Assay [15] in a line: Caspase-3/7 induction in HepG2 cells by small molecules, qHTS cell viability counter screen (AID 1346981). Further: nearly all actives have a fitted effect of over 30% in size. Further: potency means the concentration at half of the fitted maximal effect. An outline of the steps:
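In this quantitative HTS counter screen, compounds delivered in DMSO were left on unmodified HepG2 cells for 16 hr at 37 C. Viability was then determined fluorometrically with CellTiter-Fluor, in parallel with caspase-3/7 induction in the same wells.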

Assay [16] concerns the target Nuclear receptor subfamily 1 group I member 2 (Rattus norvegicus) (UniProt Q9R1A7). Briefly: Rat pregnane X receptor (rPXR) activation by small molecules, qHTS assay (AID 1346983). Further: potency means the concentration at half of the fitted maximal effect; nearly all actives have a fitted effect of over 20% in size. The conditions noted are these: rPXR luciferase reporter cells, One-Glo luminescence, 24 h; max activation: hits give high values. An outline of the steps:
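Cell-based rPXR luciferase reporter assay, 2,000 cells per well, rested 5hr at 37 C before compound addition in DMSO, then 24 hr at 37 C. One-Glo reagent was added and luminescence read after 30 min at room temperature.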

Assay [17] concerns the target Cytochrome P450 2D6 (Homo sapiens) (UniProt P10635). Briefly: Cytochrome P450 Family 2 Subfamily D Member 6 (CYP2D6) small molecule antagonists: luciferase reporter qHTS assay (AID 1671196). Further: nearly all actives have a fitted effect of over 50% in size. Further: potency means the concentration at half of the fitted maximal effect. An outline of the steps:
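Test chemicals meet CYP2D6 plus proluciferin substrate (10 min, RT); NADPH regenerating solution then drives turnover for 1 h. Detection reagent halts the reaction; luminescence measured after 20 min.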
On the technique in general: In a reporter assay the amount or activity of a reporter protein is the signal.

The target of assay [18] is Nuclear receptor subfamily 1 group I member 2 (Homo sapiens) (UniProt O75469). As to the kind of experiment: Human pregnane X receptor (PXR) small molecule agonists, qHTS assay (AID 1346982). Further: nearly all actives have a fitted effect of over 35% in size. In a few lines:
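Reporter HepG2 cells expressing PXR-Luc are cultured in charcoal-stripped FBS (5%), treated with compounds for 24 hr at 37 C, and assayed by ONE-Glo luminescence after 30 min at room temperature.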

A number with no mark means an inactive call. Records with an inconclusive call do not appear. Activity calls are given as the source filed them. Unless noted, the call rests on the fitted dose curve; in most records, active means well fitted curve in the direction sought with a large enough effect in the repeat runs; inconclusive means weak or mixed curves; inactive means no such curve, though single readings can be large; an effect the other way counts as inactive or inconclusive.

Thyrotropin-releasing hormone receptor (Homo sapiens), sequence (P34981 whole entry, looked up): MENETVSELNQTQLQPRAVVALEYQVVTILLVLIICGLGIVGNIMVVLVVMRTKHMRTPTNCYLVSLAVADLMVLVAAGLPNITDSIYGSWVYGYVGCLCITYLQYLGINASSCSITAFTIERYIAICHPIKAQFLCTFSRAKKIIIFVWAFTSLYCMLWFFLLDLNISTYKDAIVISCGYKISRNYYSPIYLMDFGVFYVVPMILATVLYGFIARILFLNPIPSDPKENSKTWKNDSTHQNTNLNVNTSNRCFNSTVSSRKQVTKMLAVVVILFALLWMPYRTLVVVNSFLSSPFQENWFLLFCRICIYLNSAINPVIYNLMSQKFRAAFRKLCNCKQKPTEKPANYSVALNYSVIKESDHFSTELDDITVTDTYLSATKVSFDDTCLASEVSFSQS
Cytochrome P450 2D6 (Homo sapiens), sequence (P10635 whole entry, looked up): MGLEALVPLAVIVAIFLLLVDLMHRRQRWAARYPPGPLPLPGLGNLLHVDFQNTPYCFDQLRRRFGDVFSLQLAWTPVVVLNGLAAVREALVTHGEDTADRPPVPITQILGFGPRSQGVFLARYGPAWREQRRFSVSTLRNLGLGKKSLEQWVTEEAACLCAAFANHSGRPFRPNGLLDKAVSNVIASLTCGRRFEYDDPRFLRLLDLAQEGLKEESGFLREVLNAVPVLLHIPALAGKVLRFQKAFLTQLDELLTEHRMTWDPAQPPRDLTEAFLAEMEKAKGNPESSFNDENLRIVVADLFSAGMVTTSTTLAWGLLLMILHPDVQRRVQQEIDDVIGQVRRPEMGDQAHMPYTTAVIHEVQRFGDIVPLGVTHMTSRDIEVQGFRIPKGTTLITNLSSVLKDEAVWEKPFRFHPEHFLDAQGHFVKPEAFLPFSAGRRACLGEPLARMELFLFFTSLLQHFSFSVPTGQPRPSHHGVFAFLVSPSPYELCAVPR
Progesterone receptor (Homo sapiens), sequence (P06401 whole entry, looked up): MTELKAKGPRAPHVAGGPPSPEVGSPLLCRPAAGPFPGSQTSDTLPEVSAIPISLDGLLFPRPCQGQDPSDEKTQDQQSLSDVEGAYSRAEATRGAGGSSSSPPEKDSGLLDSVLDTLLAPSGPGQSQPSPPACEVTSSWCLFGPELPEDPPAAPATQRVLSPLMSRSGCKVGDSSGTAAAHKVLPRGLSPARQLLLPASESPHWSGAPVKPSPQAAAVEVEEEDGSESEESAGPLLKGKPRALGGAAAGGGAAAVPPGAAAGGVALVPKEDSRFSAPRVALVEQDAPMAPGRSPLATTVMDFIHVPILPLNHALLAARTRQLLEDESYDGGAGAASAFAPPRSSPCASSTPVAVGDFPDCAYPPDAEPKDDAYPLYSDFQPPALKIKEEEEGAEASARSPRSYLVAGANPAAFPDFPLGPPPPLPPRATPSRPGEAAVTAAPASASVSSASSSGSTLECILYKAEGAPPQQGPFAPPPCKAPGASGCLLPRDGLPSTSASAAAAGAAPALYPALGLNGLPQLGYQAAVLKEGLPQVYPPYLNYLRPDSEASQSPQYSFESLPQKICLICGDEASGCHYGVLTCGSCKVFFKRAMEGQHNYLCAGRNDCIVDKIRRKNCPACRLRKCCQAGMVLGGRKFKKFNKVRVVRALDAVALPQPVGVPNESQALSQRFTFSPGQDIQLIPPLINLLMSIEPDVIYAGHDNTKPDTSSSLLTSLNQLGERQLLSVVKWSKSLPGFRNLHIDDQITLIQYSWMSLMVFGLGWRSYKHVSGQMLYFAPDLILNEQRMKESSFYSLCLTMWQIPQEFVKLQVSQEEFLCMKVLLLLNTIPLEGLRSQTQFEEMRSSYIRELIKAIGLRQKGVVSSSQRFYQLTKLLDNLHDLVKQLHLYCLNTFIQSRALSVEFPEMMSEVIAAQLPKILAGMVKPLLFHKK
Nuclear receptor subfamily 1 group I member 2 (Homo sapiens), sequence (O75469 whole entry, looked up): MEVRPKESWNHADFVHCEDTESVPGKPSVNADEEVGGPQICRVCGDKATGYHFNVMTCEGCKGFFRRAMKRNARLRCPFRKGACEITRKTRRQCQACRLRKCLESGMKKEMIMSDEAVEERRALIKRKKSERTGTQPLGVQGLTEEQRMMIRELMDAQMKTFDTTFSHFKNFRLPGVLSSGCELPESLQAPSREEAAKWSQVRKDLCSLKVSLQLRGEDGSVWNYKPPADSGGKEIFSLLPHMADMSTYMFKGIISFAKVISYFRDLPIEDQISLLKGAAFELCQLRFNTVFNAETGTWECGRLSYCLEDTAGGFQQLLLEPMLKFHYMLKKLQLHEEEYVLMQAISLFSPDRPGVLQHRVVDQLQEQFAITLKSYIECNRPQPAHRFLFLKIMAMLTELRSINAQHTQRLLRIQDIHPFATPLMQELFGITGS
Nuclear receptor subfamily 1 group I member 2 (Rattus norvegicus), sequence (Q9R1A7 whole entry, looked up): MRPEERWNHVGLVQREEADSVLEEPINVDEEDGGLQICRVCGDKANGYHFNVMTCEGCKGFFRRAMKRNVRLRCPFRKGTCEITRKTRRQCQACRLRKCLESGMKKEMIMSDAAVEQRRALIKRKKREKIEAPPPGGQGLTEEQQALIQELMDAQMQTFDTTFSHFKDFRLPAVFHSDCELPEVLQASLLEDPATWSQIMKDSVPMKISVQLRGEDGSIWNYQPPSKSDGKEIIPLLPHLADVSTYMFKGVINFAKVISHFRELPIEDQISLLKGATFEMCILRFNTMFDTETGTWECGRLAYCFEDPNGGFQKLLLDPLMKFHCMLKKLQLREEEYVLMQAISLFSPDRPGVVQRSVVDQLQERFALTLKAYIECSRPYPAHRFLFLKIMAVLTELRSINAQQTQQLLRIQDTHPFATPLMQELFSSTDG

With `CCC(=O)O[C@]1(C(=O)CCl)[C@@H](C)C[C@H]2[C@@H]3CCC4=CC(=O)C=C[C@]4(C)[C@@]3(F)[C@@H](O)C[C@@]21C`, the Potency entry in assay [1], in assay [3], in [4], in assay [5], in assay [6] and in [8] was “inactive” in each case. The Potency result in assay [10], in [11], in assay [12], in assay [13], in [14] and in [15] was “inactive” in each case. The Potency in assay [2] was 0.0009 µM (active); in assay [16] it was 2.24 µM (active); in [17], 15.5 µM (active). In addition, the compound was called inactive in [7] and in assay [9].

For the compound `CCOC(=O)C(=O)CCc1ccccc1`, the Potency result in assay [1], in assay [2], in [3], in [4], in [5] and in [6] was “inactive” in each case. The Potency entry in assay [8], in assay [10], in [11], in [12], in assay [13] and in assay [15] was “inactive” each time. Moreover, in [18], the Potency entry was “inactive”. Moreover, the compound was called inactive in assay [7] and in [9].

As to `CCOC(=O)C(F)(F)F`, the Potency entry in [1], in assay [2], in assay [3], in assay [4], in assay [5] and in assay [6] was “inactive” in each case. Also, the Potency entry in assay [8], in assay [10], in [11], in assay [12], in assay [13] and in assay [14] was “inactive” each time. Moreover, the Potency result in [15] and in [18] was “inactive” throughout. In addition, the compound was called inactive in assay [7] and in assay [9]. The Potency in assay [17] is 35.6 µM (active).

With `CCOC(=O)C(O)c1ccccc1` (stereo not drawn), the Potency result in assay [1], in assay [2], in assay [3], in [4], in [5] and in [6] was “inactive” in each case. The Potency entry in [8], in assay [10], in [11], in assay [15], in assay [18] and in [17] was “inactive” throughout. The result in assay [7] and in [9] was inactive.

In the case of `COc1ccc2cccc(CCNC(C)=O)c2c1`, the Potency result in assay [1], in assay [2], in [3], in assay [4], in [5] and in [6] was “inactive” each time. For the same compound, the Potency result in assay [8], in assay [10], in assay [11], in assay [12], in [13] and in [14] was “inactive” throughout. The Potency entry in [15], in assay [18] and in [17] was “inactive” throughout. Further, the call in [7] and in assay [9] was inactive.

On to `O=[N+]([O-])c1ccc(NCCO)c(OCCO)c1`, for which the Potency in assay [1] was 27.3 µM (active); in assay [11], 48.6 µM (active); in assay [13] it was 48.6 µM (active); in [15], 27.3 µM (active). Further, the Potency entry in assay [2], in assay [3], in assay [4], in [5], in assay [6] and in assay [8] was “inactive” in each case. In addition, the Potency result in assay [10], in [14], in assay [18] and in assay [17] was “inactive” in each case. Moreover, the compound was classed as inactive in [7] and in [9].

For `CCCCCC[C@@H](O)C/C=C\CCCCCCCC(=O)OC`, the Potency entry in assay [1], in assay [2], in assay [3], in assay [4], in [5] and in [6] was “inactive” in each case. Also, the Potency result in assay [8], in assay [10], in [11], in [12], in assay [13] and in assay [14] was “inactive” throughout. The Potency entry in assay [15], in assay [18] and in assay [17] was “inactive” each time. Moreover, the compound was classed as inactive in assay [7] and in assay [9].

For the origin of these results see PubChem BioAssay (Tox21).
